Shown are actives, neighbours in structure and some others; about 11% of the full set was active somewhere.
AMA1-RON2 inh – AMA1-RON2 (P. falciparum) interaction inhibition; hit rate 0.2% among 360,000; Potency, µM (series often up to 58.2 µM), without a hit: at the top dose activity change, negative = inhibition, most hits filed as inhibitors; AlphaScreen AMA1-biotinylated RON2 peptide binding;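 note: 0% = vehicle wells and -100% = peptide control; nearly all actives have a fitted effect of over 45% in size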
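AMA1 (3D7) with his tag at 25 nM final met compounds first, then biotinylated RON2 peptide at 25 nM; detection used donor plus acceptor beads, 10 µg/mL apiece, read by AlphaScreen after 30 min at room temperature.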
Pf growth 96h – P. falciparum growth inhibition at 96 hours; P. falciparum luciferase reporter growth, 96 h; Potency, µM (series often up to 28.7 µM), for inactives: at the top dose activity change, negative = inhibition, actives largely listed as inhibitors; AID 504834; hit rate 6.9% among 320,000; note: % is set by controls: 0 for no effect and ±100 for the full control effect
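Delayed-death screen, second-generation endpoint: infected erythrocytes, 2% hematocrit, 0.05% parasitemia final; 96 hours at 37 C, 5% CO2; luciferase detection reagent; luminescence decrease equals reduced growth.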
Pf growth 48h – P. falciparum growth inhibition at 48 hours (one generation); P. falciparum luciferase growth in erythrocytes, 48 h; Potency, µM (highest dose often 28.7 µM), inactives show top-dose activity change, negative = inhibition, most hits filed as inhibitors; hit rate 5.9% among 310,000; AID 504832; note: % is set by controls: 0 for no effect and ±100 for the full control effect
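Growth was read as firefly luciferase luminescence after a 48 h, 37 C, 5% CO2 exposure of compounds to reporter-bearing P. falciparum cultures (0.1% parasitemia, 2% hematocrit final) in Albumax-supplemented RPMI 1640.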
NS1 inh – blocks influenza NS1 protein function | hit rate 0.4% among 270,000 | Potency, µM (doses to about 46.1 µM), for the others: at the highest dose activity, positive = more growth; calls by dose curve; note: actives are rising curves; nearly all actives have a fitted effect of over 50% in size
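S. cerevisiae expressing influenza A NS1, grown in glucose, washed, then diluted 1:100 into pH 6.0 -URA galactose medium with 23 nl compound. Growth recovery read as OD600; NS1-free strain serves as control.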
Sm TGR block – inhibitors of Schistosoma mansoni thioredoxin glutathione reductase. Q962Y6. purified TGR, DTNB reduction, TNB absorbance 405 nm. Potency, µM (top dose mostly 114 µM), without a hit: at the highest dose activity change, negative = inhibition, hits mostly inhibitors. hit rate 3% among 360,000. AID 485364; note: % is set by controls: 0 for no effect and ±100 for the full control effect; nearly all actives have a fitted effect of over 60% in size
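Kinetic colorimetric format: TGR-catalysed, NADPH-driven DTNB reduction monitored via TNB absorbance. Enzyme dispensed at 20 nM; compound exposure 15 min at room temperature before reaction start.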
* hit, by the source's call; ? = inconclusive; . = no result given; [ ] = dose if it differs, or a comment. Unless noted, calls come from the whole dose curve; as a rule, active = well fitted curve in the direction sought with a large enough effect; inconclusive = small, poorly fitted or top-dose-only effect, or another doubt; inactive = no such curve, though single readings can be large; an effect the other way counts as inactive or inconclusive. Potency is the fitted concentration of half-maximal effect.

SMILES	AMA1-RON2 inh	Pf growth 96h	Pf growth 48h	NS1 inh	Sm TGR block
CCOc1ccc(NC(=O)Cc2c(O)c3ccccc3[nH]c2=O)cc1	-12%	91%	2.9µM*	4%	?
Cc1cccc(/C(N)=N/OC(=O)Cc2cccc3ccccc23)c1	-2%	?	-25%	-50%	32%
COC(=O)[C@@]1(Cc2ccc(OC)cc2)[C@H]2c3cc(C(=O)N(C)C)n(C[C@H](O)CO)c3C[C@H]2CN1C(=O)c1ccccc1	-2%	8.3µM*	?	-22%	-20%
COc1ccc(C(=O)c2sc(Nc3cccc(OC)c3)c(C(=O)Nc3cccc(C)c3C)c2N)cc1	67%	12µM*	.	13%	-3%
CCOC(=O)c1c(C)[nH]c(CCC(=O)NCCCN2CCN(c3ccccc3F)CC2)c1C	.	.	.	.	-9%
COc1ccc(CC(=O)Nc2c3c(nn2C(C)(C)C)CS(=O)(=O)C3)cc1OC	-30%	8%	29%	3%	35µM*
CCOc1ccc2nc(NC(=O)CC3Oc4ccccc4NC3=O)sc2c1 (centres undefined)	6%	23%	24%	5%	-3%
Cc1nccc2[nH]c(=O)c(C(=O)NC3CCCCC3C)cc12 (centres undefined)	2%	3.3µM*	?	1%	7%
c1ccc2c(c1)CCc1c-2nc2ccccc2c1N1CCOCC1	15%	?	15µM*	-8%	2%
CCOC(=O)c1ccc(Nc2c(-c3cccc(O)c3)nc3nc[nH]n23)cc1	.	.	.	.	4%
Cc1cc(Br)ccc1NC(=O)COc1cc(=O)n(C)c2ccccc12	.	.	.	.	-7%
O=C(c1cccs1)N1CCCC(c2nc3c(nnn3Cc3ccc(F)cc3)c(=O)[nH]2)C1 (centres undefined)	11%	0%	?	?	0%
O=c1c2cc(NC(=S)N3CCCC3)ccc2nc2n1CCCCC2	-6%	?	3%	5%	9%
COc1ccc(Nc2cc(C(=O)N3CCc4ccccc4C3)c3ccccc3n2)c(OC)c1	-17%	20%	13µM*	.	14%
CC(Sc1nnc(-c2ccco2)o1)C(=O)NCCC1=CCCCC1 (centres undefined)	-9%	?	?	.	45µM*
COc1cc(NC(=O)c2c(-c3ccccc3Cl)noc2C)c2ncccc2c1	2%	.	.	.	.
CSc1ccccc1NC(=O)CN(C)C(=O)CNC(=O)c1ccc(Oc2ccccc2)cc1	-2%	.	.	.	.
O=C(CCN1C(=O)c2ccccc2S1(=O)=O)Nc1ccc(C(=O)O)cc1	-6%	10µM*	36%	3%	4%
COc1ccc(CN2CCN(CCc3ccccc3)C(CCO)C2)c(Cl)c1OC (centres undefined)	-2%	-16%	?	-6%	-1%
CC[C@]12c3[nH]c4cc(-c5ccco5)ccc4c3CCN1C(=O)[C@@H](CC(=O)NCCCn1ccnc1)C[C@@H]2C(=O)N1CCN(C(=O)C2CC2)CC1	-17%	.	.	.	.
CS(=O)(=O)c1ccc2nc(NC(=O)CCNC(=O)c3ccc([N+](=O)[O-])cc3)sc2c1	5%	0.74µM*	?	.	-14%
O=C(O)C1C2C=CC3(CN(Cc4ccco4)C(=O)C13)O2 (centres undefined)	0%	5%	.	0%	?
CC(C#Cc1c([C@@H](C)Oc2ccccc2)nnn1Cc1ccccc1)Oc1ccccc1 (some centres undefined)	13%	9.3µM*	12µM*	0%	7.9µM*
CC(Oc1ccc(Cl)cc1)C(=O)Nc1cccc(S(=O)(=O)N2CCCC2)c1 (centres undefined)	0%	.	.	.	.
O=C(O)c1cn(-c2ccccc2)nc1-c1cccnc1	-6%	.	.	?	3%
SMILES	AMA1-RON2 inh	Pf growth 96h	Pf growth 48h	NS1 inh	Sm TGR block
COc1cccc(CN(C)C[C@@H]2OCc3cnnn3CCCC(=O)N([C@@H](C)CO)C[C@H]2C)c1	0%	.	.	.	.
COc1ccc(C2CCCN2C(=S)Nc2cccc(C)c2)cc1OC (centres undefined)	-6%	?	12µM*	.	4%
O=C(N/N=C/c1ccc(N2CCCCC2)o1)c1ccccc1	-1%[11.6 µM]	?	?	15%	7.9µM*
CCOC(=O)N1CCN(C(=O)c2cn(CC)c3ccc(S(=O)(=O)N4CCOCC4)cc3c2=O)CC1	3%	4.7µM*	13%	1%	10%
C=CCN(Cc1nc(-c2ccc(OC)c(OC)c2)oc1C)C1CCS(=O)(=O)C1 (centres undefined)	-1%	-25%	-18%	2%	-7%
O=c1[nH]c(=O)n(-c2ccc(F)cc2)c2c1C(C(F)(F)F)(C(F)(F)F)N=C(c1ccc(F)cc1)N2	17%	12µM*	?	-11%	-9%
